In PubChem BioAssay (NCATS):
Records with an inconclusive call do not appear. Active and inactive are the calls of the source. Calls come from the whole dose curve; as a rule, active = well fitted curve in the direction sought with a large enough effect; inconclusive = small, poorly fitted or top-dose-only effect, or another doubt; inactive = no such curve, though single readings can be large; an effect the other way counts as inactive or inconclusive.

Assays:
[1] = target: DNA repair nuclease/redox regulator APEX1 (Homo sapiens) (UniProt P27695); assay: qHTS Validation Assay for Inhibitors of the Human Apurinic/apyrimidinic Endonuclease 1 (APE1) (AID 1705;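 note: TAMRA fluorescence gain over two minutes as APE1 cuts a quenched THF abasic duplex; series mostly up to about 57 µM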)
Method in brief: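 Activity read as rising fluorescence (598 nm emission, 525 nm excitation) from incision of a TAMRA/BHQ-2 duplex carrying a THF abasic site (50 nM). Compound and enzyme sat 15 min at RT before substrate start; signal change between first and third 60-s reads.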

[2] = Counterscreen for APE1 Inhibitors: Fluorescent Dye Displacement Validation Assay (AID 1707)
Method in brief: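 ThO 250 nM + dsDNA 50 nM (THF abasic site, 5'-TAMRA), Tris-HCl pH7.5/50mM NaCl/2 mM MgCl2/0.01% Tween-20; compounds pin-transferred; ex 480/em 540 nm endpoint. Neutral = no compound; no-DNA ThO wells = negative control.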

[3] = target: Endonuclease 4 (Escherichia coli (strain K12)) (UniProt P0A6C1); assay: Counterscreen for APE1 Inhibitors: qHTS Validation Assay for Inhibitors of Endonuclease IV (AID 1708)
Method in brief: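 Enzymatic AP-site incision assay using a double-stranded THF substrate labelled with TAMRA and BHQ-2; released fluorescence signals activity. Enzyme 2 nM, substrate 50 nM, 15 min compound preincubation.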

[4] = qHTS for differential inhibitors of proliferation of Plasmodium falciparum line 7G8 (AID 1815);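 note: parasite growth measured after three days of incubation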; note: potency is the fitted concentration of half-maximal effect
[5] = qHTS for differential inhibitors of proliferation of Plasmodium falciparum line GB4 (AID 1816); details: Potency: Plasmodium falciparum GB4 proliferation inhibition;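 note: parasite growth measured after 72 h incubation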; note: potency is the fitted concentration of half-maximal effect
[6] = qHTS for differential inhibitors of proliferation of Plasmodium falciparum line 3D7 (AID 1876); note: potency is the fitted concentration of half-maximal effect
[7] = qHTS for differential inhibitors of proliferation of Plasmodium falciparum line Dd2 (AID 1882); details: Potency: Plasmodium falciparum Dd2 proliferation inhibition; note: nearly all actives have a fitted effect of over 65% in size; note: potency is the fitted concentration of half-maximal effect
Method in brief: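 SYBR Green I DNA fluorescence read-out, ex 485/em 535 nm. Signals were normalized to 0.29 uM artemisinin and DMSO wells, then corrected using vehicle-only plates flanking each stack. Parasite growth ran 72 h in erythrocytes before lysis.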

[8] = qHTS for differential inhibitors of proliferation of Plasmodium falciparum line W2 (AID 1883); details: Potency: Plasmodium falciparum W2 proliferation inhibition;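 note: parasites grown with compound for 72 h before lysis and staining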; note: potency is the fitted concentration of half-maximal effect
[9] = qHTS for differential inhibitors of proliferation of Plasmodium falciparum line HB3 (AID 1886); details: Potency: Plasmodium falciparum HB3 proliferation inhibition;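 note: parasites grown with compound for 72 h before SYBR Green readout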; note: potency is the fitted concentration of half-maximal effect
[10] = target: Ferritin light chain (Equus caballus) (UniProt P02791); assay: qHTS Validation Assay for Identification of Novel General Anesthetics (AID 2323); note: series mostly up to about 77 µM
Method in brief: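 Competitive displacement of the profluorescent anesthetic 1-AMA (50% saturated, PBS) from 10 uM apoferritin, 10 min, room temperature. Activity is normalized 380/535 nm fluorescence; concentration-response fitted with a four-parameter Hill equation.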

[11] = target: ATP-dependent DNA helicase Q1 (Homo sapiens) (UniProt P46063); assay: qHTS Validation Assay for Inhibitors of RecQ-Like Dna Helicase 1 (RECQ1) (AID 2353)
Method in brief: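 50 nM RECQ1T1 preincubated 15 min with compound in Tris pH 8.0 buffer with MgCl2, DTT, Tween-20 and 2.5 ug/ml poly(dI-dC); started with 200 nM TAMRA/BHQ-2 forked duplex and 2 mM ATP. Unwinding read as fluorescence (525/598 nm), two reads 2 h apart.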

[12] = Cytometric Cell-Based qHTS for Inhibitors of the mTORC1 Signaling Pathway in MEF (Tsc2-/-, p53-/-) Cells (AID 2660);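 note: Tsc2 and p53 null MEFs carrying empty vector with compound for 24 h; percent of cells above a phospho-rpS6 to PI ratio cutoff in each well; series mostly up to about 38 µM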
Method in brief: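 Percent of cells positive for normalized phospho-S6 staining is reported, with the cutoff set from rapamycin (7.5 nM) versus DMSO wells. Tsc2-/-, p53-/- MEFs received compound for 24 hrs.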

[13] = High Content Imaging Cell-Based qHTS for Inhibitors of the mTORC1 Signaling Pathway in MEF (Tsc2-/-, p53-/-) Cells (AID 2666);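 note: percent of cells scored positive for phospho-rpS6 Ser235/236 immunostaining by imaging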
Method in brief: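 Cells were plated, dosed with compound after 24 hrs, and incubated another 24 hrs at 37 degree Celsius. Fixed cells were immunostained for phospho-rpS6 Ser235/236 and counterstained, and the normalized signal was scored as % active cells against rapamycin and DMSO controls.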

[14] = High Content Imaging Cell-Based qHTS for Inhibitors of the mTORC1 Signaling Pathway in MEF Cells (AID 2667);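 note: Tsc2-/- p53-/- MEFs stably re-expressing wild-type Tsc2 exposed 24 h; series mostly up to about 38 µM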
Method in brief: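 Immunofluorescence for rpS6 phosphorylation in MEFs of Tsc2-/-, p53-/- background rescued with WT Tsc2. Compound exposure lasted 24 hrs. Inhibition was scored against rapamycin-treated control wells.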

[15] = target: Ubiquitin carboxyl-terminal hydrolase 2 (Homo sapiens) (UniProt O75604); assay: qHTS Validation Assay for Inhibitors of Ubiquitin-specific Protease USP2a Using CHOP2 as the Reporter (AID 463106)
Method in brief: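 10nM USP2 core + cpd, 30min RT; add 25nM Ub-CHOP2/25nM substrate; 60min RT; FI 485/531nm. Buffer Tris pH 8.0, CaCl2, BME, CHAPS. Norm. to NEM = 100% inhibition; time-zero read flags fluorescent artifacts.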

[16] = qHTS for differential inhibitors of proliferation of Plasmodium falciparum line D10 (AID 1877);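 note: parasites grown with compound for 72 h before DNA staining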; note: potency is the fitted concentration of half-maximal effect
[17] = target: RecQ-like DNA helicase BLM (Homo sapiens) (UniProt P54132); assay: qHTS Validation Assay for Inhibitors of Bloom's syndrome helicase (BLM) (AID 2364)
Method in brief: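 Forked 20-bp duplex substrate (200 nM, TAMRA/BHQ-2) plus 2 mM ATP added after 15 min compound preincubation with 50 nM enzyme, pH 8.0, poly(dI-dC) 2.5 ug/ml. Strand separation followed by fluorescence (525/598 nm) over 2 h, normalized to enzyme-free and DMSO controls.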

[18] = Cytometry Cell-Based qHTS for Inhibitors of the mTORC1 Signaling Pathway in MEF cells (AID 2668); note: potency is the fitted concentration of half-maximal effect
Method in brief: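 Phospho-rpS6 (Ser235/236) immunofluorescence over PI signal, scored as % positive cells using thresholds from 7.5 nM rapamycin and DMSO wells, after 24 h compound exposure of WT-Tsc2-rescued Tsc2-/-, p53-/- MEFs. PI cell count recorded for viability.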

[19] = Validation screen for small molecules that induce DNA re-replication in MCF 10A normal breast cells (AID 463097); note: nearly all actives have a fitted effect of over 60% in size
Method in brief: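 Read-out is Hoechst total nuclear intensity by fluorescence scanning imager, flagging increased high-DNA-content nuclei. Compounds were incubated with MCF 10A cells for 48 hr (37 C, 5% CO2) before 40 min staining.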

Measured: Potency

Sequence of ATP-dependent DNA helicase Q1 (Homo sapiens) (P46063 whole entry, looked up): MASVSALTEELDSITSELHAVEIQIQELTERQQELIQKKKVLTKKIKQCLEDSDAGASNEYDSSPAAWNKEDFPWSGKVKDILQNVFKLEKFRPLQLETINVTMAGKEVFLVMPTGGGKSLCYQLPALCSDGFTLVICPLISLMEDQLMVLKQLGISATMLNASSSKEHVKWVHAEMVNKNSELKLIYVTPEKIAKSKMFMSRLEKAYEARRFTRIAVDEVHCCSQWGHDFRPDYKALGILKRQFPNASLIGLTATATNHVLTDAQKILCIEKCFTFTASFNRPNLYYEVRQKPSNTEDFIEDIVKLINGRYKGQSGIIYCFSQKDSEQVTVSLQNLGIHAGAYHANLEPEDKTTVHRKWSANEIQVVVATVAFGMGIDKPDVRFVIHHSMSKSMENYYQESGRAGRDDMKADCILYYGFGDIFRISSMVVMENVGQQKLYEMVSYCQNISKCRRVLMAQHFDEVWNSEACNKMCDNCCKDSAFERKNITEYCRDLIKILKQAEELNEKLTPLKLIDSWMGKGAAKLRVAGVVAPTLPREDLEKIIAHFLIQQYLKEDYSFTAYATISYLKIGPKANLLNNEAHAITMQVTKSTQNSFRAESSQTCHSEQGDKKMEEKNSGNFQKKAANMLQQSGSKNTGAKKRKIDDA
Sequence of Ferritin light chain (Equus caballus) (P02791 2-175 limits assumed): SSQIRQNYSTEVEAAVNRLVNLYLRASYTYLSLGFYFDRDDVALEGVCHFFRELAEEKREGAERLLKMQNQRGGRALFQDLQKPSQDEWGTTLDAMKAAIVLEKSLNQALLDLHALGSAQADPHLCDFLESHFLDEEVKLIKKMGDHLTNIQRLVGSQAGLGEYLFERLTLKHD
Sequence of RecQ-like DNA helicase BLM (Homo sapiens) (P54132 whole entry, looked up): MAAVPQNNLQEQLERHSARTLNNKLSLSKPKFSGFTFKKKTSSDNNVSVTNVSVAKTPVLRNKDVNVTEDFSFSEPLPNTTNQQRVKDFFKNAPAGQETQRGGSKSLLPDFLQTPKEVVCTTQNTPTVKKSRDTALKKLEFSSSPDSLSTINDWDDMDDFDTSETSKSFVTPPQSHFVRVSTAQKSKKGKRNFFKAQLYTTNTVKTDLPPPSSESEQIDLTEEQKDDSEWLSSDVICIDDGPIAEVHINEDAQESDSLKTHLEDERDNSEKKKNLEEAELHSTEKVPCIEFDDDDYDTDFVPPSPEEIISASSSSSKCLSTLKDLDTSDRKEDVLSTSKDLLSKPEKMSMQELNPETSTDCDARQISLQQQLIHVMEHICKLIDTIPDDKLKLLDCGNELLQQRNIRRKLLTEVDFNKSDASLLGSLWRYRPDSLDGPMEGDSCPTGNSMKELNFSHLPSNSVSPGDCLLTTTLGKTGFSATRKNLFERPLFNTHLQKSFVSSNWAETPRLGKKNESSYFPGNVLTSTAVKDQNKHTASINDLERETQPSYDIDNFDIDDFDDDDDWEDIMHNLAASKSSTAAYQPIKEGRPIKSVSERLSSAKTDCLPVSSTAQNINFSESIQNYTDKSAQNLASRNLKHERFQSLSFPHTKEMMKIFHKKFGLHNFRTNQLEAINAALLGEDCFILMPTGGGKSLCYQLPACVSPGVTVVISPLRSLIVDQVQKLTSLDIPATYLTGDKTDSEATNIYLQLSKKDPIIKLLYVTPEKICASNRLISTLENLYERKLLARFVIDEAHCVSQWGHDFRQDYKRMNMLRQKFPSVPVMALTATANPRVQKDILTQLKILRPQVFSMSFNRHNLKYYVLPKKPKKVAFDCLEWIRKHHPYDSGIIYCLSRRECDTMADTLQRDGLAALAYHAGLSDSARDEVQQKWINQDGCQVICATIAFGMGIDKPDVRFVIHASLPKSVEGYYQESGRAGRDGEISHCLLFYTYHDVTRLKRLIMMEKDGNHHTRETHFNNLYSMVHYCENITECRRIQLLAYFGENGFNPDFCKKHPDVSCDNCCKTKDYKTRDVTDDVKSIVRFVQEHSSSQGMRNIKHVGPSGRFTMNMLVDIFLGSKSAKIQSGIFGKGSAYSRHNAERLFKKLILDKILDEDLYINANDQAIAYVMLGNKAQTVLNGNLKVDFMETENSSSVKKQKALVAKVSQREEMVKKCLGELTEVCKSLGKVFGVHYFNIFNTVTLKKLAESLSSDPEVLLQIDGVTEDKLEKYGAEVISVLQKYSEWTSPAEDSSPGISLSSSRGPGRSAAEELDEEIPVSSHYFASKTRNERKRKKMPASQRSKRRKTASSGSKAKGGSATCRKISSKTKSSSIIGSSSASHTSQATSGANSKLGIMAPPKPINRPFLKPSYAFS
Sequence of Ubiquitin carboxyl-terminal hydrolase 2 (Homo sapiens) (O75604 whole entry, looked up): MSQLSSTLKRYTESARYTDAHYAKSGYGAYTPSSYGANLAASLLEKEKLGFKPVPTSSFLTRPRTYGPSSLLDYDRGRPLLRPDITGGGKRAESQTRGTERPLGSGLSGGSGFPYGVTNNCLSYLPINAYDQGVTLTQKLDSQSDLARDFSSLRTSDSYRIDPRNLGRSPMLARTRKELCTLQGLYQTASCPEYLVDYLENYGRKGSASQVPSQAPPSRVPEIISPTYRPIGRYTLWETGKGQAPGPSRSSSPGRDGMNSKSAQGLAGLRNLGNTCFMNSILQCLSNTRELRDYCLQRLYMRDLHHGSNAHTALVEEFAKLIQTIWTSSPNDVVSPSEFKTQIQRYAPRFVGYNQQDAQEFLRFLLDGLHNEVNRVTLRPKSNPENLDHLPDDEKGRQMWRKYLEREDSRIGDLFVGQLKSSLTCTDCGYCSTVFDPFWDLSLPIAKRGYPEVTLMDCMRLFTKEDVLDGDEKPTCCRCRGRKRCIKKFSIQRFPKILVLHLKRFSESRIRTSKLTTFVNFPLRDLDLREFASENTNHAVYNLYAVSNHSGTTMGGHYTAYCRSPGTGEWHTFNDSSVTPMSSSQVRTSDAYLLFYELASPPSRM
Sequence of DNA repair nuclease/redox regulator APEX1 (Homo sapiens) (P27695 whole entry, looked up): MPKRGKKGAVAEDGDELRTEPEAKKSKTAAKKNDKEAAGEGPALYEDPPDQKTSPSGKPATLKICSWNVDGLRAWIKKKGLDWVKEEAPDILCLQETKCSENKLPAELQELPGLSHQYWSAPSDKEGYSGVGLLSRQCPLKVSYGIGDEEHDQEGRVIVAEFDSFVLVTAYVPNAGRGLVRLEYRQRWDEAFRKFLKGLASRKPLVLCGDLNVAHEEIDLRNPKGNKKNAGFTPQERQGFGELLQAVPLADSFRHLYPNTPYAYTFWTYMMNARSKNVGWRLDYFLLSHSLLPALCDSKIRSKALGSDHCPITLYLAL

NC(N)=NC(=O)Cc1c(Cl)cccc1Cl
active: [4] 3.98 µM | [5] 3.98 µM | [6] 2.82 µM | [8] 3.16 µM | [9] 1.41 µM
inactive: [1] | [2] | [3] | [7] | [10] | [11] | [12] | [13] | [14] | [15]

CN(C)C(=O)Oc1cccc([N+](C)(C)C)c1
inactive: [1] | [2] | [3] | [4] | [5] | [6] | [16] | [7] | [8] | [9] | [10] | [11] | [17] | [12] | [13] | [14] | [18]

COc1ccc(CCN(C)CCCC(C#N)(c2cc(OC)c(OC)c(OC)c2)C(C)C)cc1OC (configuration not stated)
active: [4] 7.08 µM | [5] 6.31 µM | [6] 3.16 µM | [7] 3.55 µM | [8] 2.24 µM | [9] 2.82 µM
inactive: [1] | [2] | [3] | [10] | [11] | [17] | [12] | [13] | [14] | [15]

Cc1nc2sccn2c(=O)c1CCN1CCC(=C(c2ccc(F)cc2)c2ccc(F)cc2)CC1
inactive: [1] | [2] | [3] | [10] | [11] | [12] | [13]
active: [4] 7.08 µM | [5] 10 µM | [6] 11.2 µM | [16] 10 µM | [7] 7.94 µM | [8] 10 µM | [9] 11.2 µM | [18] 11.7 µM

FC(F)(F)c1ccccc1-n1ccnc1
inactive: [1] | [2] | [3] | [4] | [5] | [6] | [16] | [7] | [9] | [10] | [11] | [17] | [12] | [13] | [14] | [18] | [19] | [15]

COCCCC/C(=N\OCCN)c1ccc(C(F)(F)F)cc1
inactive: [1] | [2] | [3] | [11] | [12] | [13] | [14] | [19] | [15]
active: [4] 10 µM | [5] 5.62 µM | [8] 2.24 µM

O=C(O)CP(=O)(O)O
inactive: [1] | [2] | [4] | [16] | [7] | [9] | [10] | [11] | [12] | [13] | [14] | [19] | [15]

CCc1c(C)[nH]c2c1C(=O)C(CN1CCOCC1)CC2 (configuration not stated)
inactive: [2] | [3] | [4] | [5] | [6] | [16] | [9] | [10] | [11] | [12] | [13] | [14]

CCn1nc(C(=O)O)c(=O)c2cc3c(cc21)OCO3
inactive: [2] | [3] | [10] | [11] | [12] | [13] | [14] | [18] | [19]

O=c1[nH]c(=O)n([C@H]2C[C@H](O)[C@@H](CO)O2)cc1Br
inactive: [2] | [3] | [4] | [5] | [6] | [16] | [7] | [8] | [9] | [10] | [11] | [17] | [12] | [13] | [14] | [19] | [15]

CC(C)NCC(O)c1cc(O)cc(O)c1 (configuration not stated)
inactive: [2] | [3] | [4] | [5] | [6] | [16] | [7] | [8] | [9] | [10] | [11] | [12] | [13] | [14] | [18] | [19] | [15]

CCN1CCC[C@H]1CNC(=O)c1c(O)c(Cl)cc(Cl)c1OC
inactive: [2] | [3] | [4] | [5] | [6] | [16] | [7] | [9] | [10] | [11] | [17] | [12] | [13] | [14] | [18] | [15]

CSc1ccc(C(=O)c2[nH]c(=O)[nH]c2C)cc1
inactive: [2] | [3] | [4] | [5] | [16] | [7] | [8] | [10] | [11] | [12] | [13] | [14] | [18]

NC/C=C/C(=O)O
inactive: [2] | [3] | [4] | [5] | [6] | [16] | [7] | [8] | [9] | [10] | [11] | [12] | [13] | [14] | [18] | [19]

O=C1CC2(CCCC2)CC(=O)N1CCCCN1CCN(c2ncccn2)CC1
inactive: [2] | [3] | [7] | [9] | [10] | [11] | [17] | [12] | [13] | [14] | [18] | [19] | [15]

Cc1ccc(/C(=C\CN2CCCC2)c2ccccn2)cc1
inactive: [2] | [3] | [10] | [11] | [12] | [13] | [14] | [18]

CCCN(CCC)CCc1cccc2c1CC(=O)N2
inactive: [2] | [3] | [4] | [5] | [6] | [16] | [7] | [9] | [10] | [11] | [12] | [13] | [14] | [18] | [19]
